Assay outcomes from PubChem BioAssay.
Rab9 prom act: Rab9 promoter activation; hit rate 2.8% among 320,000; Huh7 Rab9 promoter-luciferase reporter, luminescence, 24 h; Potency, µM (top dose mostly 9.22 µM), for the others: at the top dose activation, negative = inhibition, most hits filed as activators; further: % of control where 0% means no effect; nearly all actives have a fitted effect of over 60% in size
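Luminescence from Amplite-detected luciferase (10 minutes, ambient) reports Rab9 promoter activation. Before that, stable Rab9-luciferase Huh7 cells (1500/well, reduced-serum OP-MEM I plus 10% FBS) were exposed to compound for 24 hours at 37C.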
p53 reactivator: restores transcriptional activity of mutant p53 | H1299 p53-A138V BP100-luciferase reporter, luminescence, 24 h | Potency, µM (highest dose often 92.2 µM), inactives show top-dose activity change, positive = activation, most hits filed as activators | hit rate 0.063% among 320,000; further: % of control where 0% means no effect; nearly all actives have a fitted effect of over 45% in size
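p53-null H1299 cells stably carrying temperature-sensitive p53-A138V and a BP100-luciferase reporter were pinned with compounds (4-point, 1:5 series) and held 24 hrs at 37 deg C. Luminescence was read 10 min after detection reagent.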
ELG1 genotoxic: inducers of genotoxicity in HEK293T ELG1-luciferase cells. HEK293T ELG1-luciferase reporter, luminescence, 16 h. Potency, µM (doses to about 46 µM), for the others: top-dose activity change, positive = activation, hits mostly activators. hit rate 1.3% among 330,000; further: % of control where 0% means no effect; nearly all actives have a fitted effect of over 60% in size
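Step 1: seed 2,000 HEK293T ELG1-luciferase cells per well. Step 2: add compound or DMSO, incubate 16 hr at 37 °C. Step 3: ONE-Glo, 30 min at room temperature, read luminescence.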
NPC1 prom act: activates the NPC1 promoter; Huh7 NPC1 promoter luciferase reporter, 24 h; AID 485313; Potency, µM (top dose mostly 9.22 µM), inactives show at the top dose activation, usual class: activators; hit rate 2.4% among 320,000; further: % of control where 0% means no effect; nearly all actives have a fitted effect of over 60% in size
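Cells: Huh7 expressing luciferase under the NPC1 promoter, 1500/well. Seeded 2 h, compound added, incubated 24 h at 37 °C. Luciferase reagent, 10 min ambient, then luminescence.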
FLuc counter: counter-screen for miR-21 project: firefly luciferase inhibitors or activators; P08659; Potency, µM (titrated, usually from 57.5 µM), for the others: at the top dose activity change, negative = inhibition, usual class: inhibitors; purified FLuc, Km substrates, luminescence inhibition; hit rate 6.9% among 360,000;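 further: plate controls were vehicle for no effect and reference inhibitor for full effect; nearly all actives have a fitted effect of over 55% in size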
Target sequence (P08659 whole entry, looked up): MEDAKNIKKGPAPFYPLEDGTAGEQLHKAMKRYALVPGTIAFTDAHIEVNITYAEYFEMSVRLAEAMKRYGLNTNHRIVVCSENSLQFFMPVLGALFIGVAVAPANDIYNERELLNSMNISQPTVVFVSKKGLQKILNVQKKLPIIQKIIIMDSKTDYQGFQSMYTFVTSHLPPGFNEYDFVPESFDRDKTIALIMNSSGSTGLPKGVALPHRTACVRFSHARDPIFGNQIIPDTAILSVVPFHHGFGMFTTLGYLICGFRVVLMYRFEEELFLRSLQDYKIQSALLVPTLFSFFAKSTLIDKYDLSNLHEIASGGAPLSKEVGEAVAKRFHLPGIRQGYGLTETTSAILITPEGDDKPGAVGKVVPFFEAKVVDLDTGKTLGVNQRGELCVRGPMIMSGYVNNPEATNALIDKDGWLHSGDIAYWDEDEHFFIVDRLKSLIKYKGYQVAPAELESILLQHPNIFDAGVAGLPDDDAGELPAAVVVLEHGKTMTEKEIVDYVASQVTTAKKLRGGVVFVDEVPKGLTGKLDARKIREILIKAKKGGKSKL
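Purified P. pyralis luciferase (10nM final) with 10uM D-luciferin and 10uM ATP (Km levels) in 50mM Tris acetate pH 7.5, 10mM Mg acetate, 0.01% Tween-20, 0.05% BSA; qHTS 6-point titration, ~60 µM downward; luminescence read.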
SMN2 splice enh: increases expression of the SMN2 splice variant; Potency, µM (titrated, usually from 46.1 µM), inactives show top-dose activity change, positive = activation, usual class: activators; hit rate 2.8% among 210,000; HEK293 SMN2-luciferase splicing reporter, luminescence, 30-36 h; further: % of control where 0% means no effect; nearly all actives have a fitted effect of over 55% in size
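HEK293 cells carry an SMN2 minigene-luciferase reporter in which exon 7 inclusion puts luciferase in frame. Cells were seeded at 2000 cells/well, attached for 10-12 hours, then exposed to compounds for 30-36 hours at 37C before ONE-Glo luminescence.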
* hit, by the source's call; ? = inconclusive; · = not tested or not shown; [ ] = dose if it differs, or a comment. The list is not random: actives were taken first. Their share in the collection is about 7.4%. The call rests on the fitted dose curve; in most records, active means well fitted curve in the direction sought with a large enough effect; inconclusive means small, poorly fitted or top-dose-only effect, or another doubt; inactive means no such curve, though single readings can be large; an effect the other way counts as inactive or inconclusive. Potency means the concentration at half of the fitted maximal effect.

SMILES | Rab9 prom act | p53 reactivator | ELG1 genotoxic | NPC1 prom act | FLuc counter | SMN2 splice enh
CN(CCC(=O)O)C1=Nc2ccc(Cl)cc2C(c2ccccc2)=[N+]([O-])C1 | · | · | · | · | · | 4%[9.22 µM]
Cc1c(C(=O)N2CCOCC2)sc2nc(-c3ccccc3)cn12 | 2.5µM* | ? | ? | 4µM* | 17µM* | ?
ClP(Cl)(Cl)(Cl)Cl | · | · | · | · | · | 3%
O=C(C1CC(c2ccccc2O)=NO1)N1CCC2(CC1)OCCO2 (centres undefined) | ? | ? | 16µM* | 3.5µM* | 11µM* | ?
CCOC(=O)CBr | · | · | · | · | · | 4%
O=c1[nH]c(=S)[nH]c(O)c1N=Nc1ccc2c(c1)OCCO2 | 2.5µM* | 4% | ? | ? | 0.85µM* | ·
O=c1c(O)c(-c2ccc(O)c(O)c2)oc2cc(O)cc(O)c12 | -14%[46.1 µM] | ? | 13% | 3%[46.1 µM] | ? | -20%
O=C1NC(=O)N(CC2CCCO2)C(=O)/C1=C/c1cccs1 (centres undefined) | -2% | 1% | 8% | -1% | ? | ·
O=C1NC(=O)C(=Cc2ccc(-c3ccccc3[N+](=O)[O-])o2)C(=O)N1 | -1% | 3% | 15% | -2% | ? | ·
O=c1[nH]c(=S)[nH]c(O)c1N=Nc1ccc(S(=O)(=O)N2CCOCC2)cc1 | 3% | -3% | 3% | -4% | -16% | ·
CCOc1ccc(NC(=O)c2ccc(NC(=O)COC(=O)Cc3ccccc3)cc2)cc1 | ? | ? | ? | ? | -14% | 20µM*
CCN1C(=O)C(=Cc2ccc(C)s2)C(=O)N(CC)C1=S | 18% | 28% | ? | ? | ? | 20µM*
COc1cccc(N=Nc2c(O)[nH]c(=S)[nH]c2=O)c1 | ? | 20% | ? | 21% | 13µM* | ·
O=c1[nH]c(=O)n(CC2CCCO2)c(O)c1/C=C1\C=Nc2ccccc21 (centres undefined) | 0% | -2% | 0% | 1% | 17µM* | 11%
CC(C)=C[C@H]1[C@@H](C(=O)OCc2cc3c(cc2Cl)OCO3)C1(C)C | · | · | · | · | · | -14%[9.22 µM]
CN(C)c1ccc(NC(=O)c2sc3nc4c(cc3c2N)N2CCC4CC2)cc1 | · | · | · | · | -8% | 0%
[O-]/[N+](=C/c1cccnc1)c1ccc(Br)cc1 | 2.8µM* | ? | ? | 5.6µM* | -4%[2.3 µM] | 13µM*
Cc1cn2c(=O)cc(COC(=O)c3ccccc3F)nc2s1 | · | · | · | · | 2.7µM* | ·
COc1ccc(C(=O)Nc2sc3c(c2C(=O)O)CC(C)(C)OC3)cc1 | -8% | 14% | -7% | -1% | 17µM* | -36%
Cc1cc(C=O)c(C)n1C1CCCCC1 | 0% | -1% | 3% | 0% | -6% | 2%
CCN(CC)c1ccc(CNc2nc3ccccc3n2C)cc1 | 11% | 4% | 3% | 14% | ? | ·
OC(c1ccc(Cl)cc1)(c1ccc(Cl)cc1)C(Cl)(Cl)Cl | · | · | · | · | · | 1%
CCc1nnc(NC(=O)CSc2ccc(-c3ccco3)nn2)s1 | 0% | 2% | 10% | 0% | 15µM* | -26%
Cc1ccc(O)cc1C | · | · | · | · | · | 1%
Cc1nn(CC(C)C)c(Cl)c1C(=O)NC1CCC(C)CC1 (centres undefined) | 4µM* | 12% | 9.2µM* | 2.2µM* | 8.5µM* | ·
SMILES | Rab9 prom act | p53 reactivator | ELG1 genotoxic | NPC1 prom act | FLuc counter | SMN2 splice enh
O=C(c1cc(-c2ccccc2)nc2ccccc12)N1CCC2(CC1)OCCO2 | 2% | 6% | 0% | -2% | ? | 0%
CC(=O)n1cc(C=C2C(=O)NC(=O)NC2=O)c2ccccc21 | 1% | 0% | 1%[9.26 µM] | -3% | 15µM* | ·
Nc1ccccc1C(=O)OCCOc1ccccc1 | 0.4µM* | ? | 0.92µM* | 0.35µM* | 0.6µM* | 7.9µM*
Cc1ncc([N+](=O)[O-])n1CCN=[N+]=[N-] | · | · | · | · | · | -11%[9.22 µM]
S=P(C1CCCCC1)(C1CCCCC1)[C@H](c1cccnc1)N1CCCC1 | · | · | · | · | · | -4%[9.22 µM]
O=c1[nH]c(=S)[nH]c(O)c1N=Nc1cccc(S(=O)(=O)N2CCOCC2)c1 | -1% | ? | 1% | 1% | 2% | ·
Cc1nc2ccccc2cc1C[N+]12CN3CN(CN(C3)C1)C2 | · | · | · | · | · | -4%[9.22 µM]
Cc1cc2oc(=O)cc(-c3cc4ccccc4o3)c2cc1OC(=O)N(C)C | -5% | 3% | 1% | -13% | 2% | ·
CCOc1ccc(C(=O)Nc2cccc(C(=O)OCc3cc(=O)n4nc(C5CC5)sc4n3)c2)cc1 | · | · | · | · | 1.9µM* | ·
O=C(CSc1ccc(-c2ccco2)nn1)Nc1ccccc1 | 18% | 3% | -1% | 3% | ? | -21%
CC(C)(C)n1cc(C(=O)c2ccc3ccccc3c2O)cn1 | 0.56µM* | ? | ? | 0.45µM* | 0.67µM* | -72%
COc1ccc(NC2CC(=O)N(C(C)C)C2=O)cc1 (centres undefined) | 3.2µM* | 1% | 4.1µM* | ? | 15µM* | 16µM*
O=P(Nc1cccnc1)(Oc1ccccc1)Oc1ccccc1 | 0% | -5% | 0% | 0% | -3% | 4µM*
O=C(O)c1cc(Cl)ccc1Cl | · | · | · | · | · | 1%
CNC(=O)Oc1cccc(-c2cn3cc(OC(=O)NC)ccc3n2)c1 | ? | ? | 21µM* | 3.5µM* | 3.8µM* | 13µM*
CN(C)NC(=O)CCC(=O)O | · | · | · | · | · | 12%
COc1ccc(N=Cc2c(O)n(Cc3ccccc3)c(=S)[nH]c2=O)c(OC)c1 | ? | 6% | ? | ? | 1.2µM* | ·
CC1CCN(C(=O)COC(=O)c2cn(C)c3ccccc23)CC1 | -2% | 1% | 7% | -3% | 24µM* | ·
CCN(N=O)C(N)=O | · | · | · | · | · | 7%
C=CCc1ccc(OCCn2nnc3ccccc32)c(OC)c1 | 4µM* | · | 16µM* | 2.8µM* | 11µM* | ·
NCCSC(c1ccccc1)c1ccccc1 | · | · | · | · | · | -10%[9.22 µM]
Cc1ccc(-c2nn(Cc3ccccc3)cc2C=O)cc1C | 23% | ? | 1% | 17% | 27µM* | 6%
CCN(CC)c1ccc(/C=C2/C(=O)NC(=O)N(CC3CCCO3)C2=O)cc1 (centres undefined) | 8% | 0% | 7% | 0% | 17µM* | -6%
COc1cccc(NC(=O)CCc2nc(-c3ccc(C(C)(C)C)cc3)no2)c1 | · | · | · | · | 2.7µM* | -72%
O=C(CN1CCCCC1)c1ccccc1F | 4% | 5% | -1% | -22% | 3% | 6%
CCc1ccc(CCN2CCCCC2)nc1 | · | · | · | · | · | 1%[9.22 µM]
COc1ccc(-c2cc(=NCC(=O)O)c3ccccc3o2)cc1 | 14%[1.84 µM] | 11% | ? | 24% | -13% | ·
CC(=O)[C@@H]1CC[C@H]2[C@@H]3CC[C@@H]4CC(=O)CC[C@]4(C)[C@H]3CC[C@]12C | · | · | · | · | · | -29%
CNC(=O)Oc1ccc2c(c1)C(=O)c1ccccc1CO2 | -4% | 11% | 15% | 2% | 11µM* | -58%
